Tests used:
[1] = molecular target: Homeodomain-interacting protein kinase 3 (Homo sapiens) (UniProt Q9H422); details: at 10 µM
[2] = molecular target: T1, Serine/threonine-protein kinase haspin (Homo sapiens) (UniProt Q8TF76); details: at 1 µM
T1 sequence (whole entry): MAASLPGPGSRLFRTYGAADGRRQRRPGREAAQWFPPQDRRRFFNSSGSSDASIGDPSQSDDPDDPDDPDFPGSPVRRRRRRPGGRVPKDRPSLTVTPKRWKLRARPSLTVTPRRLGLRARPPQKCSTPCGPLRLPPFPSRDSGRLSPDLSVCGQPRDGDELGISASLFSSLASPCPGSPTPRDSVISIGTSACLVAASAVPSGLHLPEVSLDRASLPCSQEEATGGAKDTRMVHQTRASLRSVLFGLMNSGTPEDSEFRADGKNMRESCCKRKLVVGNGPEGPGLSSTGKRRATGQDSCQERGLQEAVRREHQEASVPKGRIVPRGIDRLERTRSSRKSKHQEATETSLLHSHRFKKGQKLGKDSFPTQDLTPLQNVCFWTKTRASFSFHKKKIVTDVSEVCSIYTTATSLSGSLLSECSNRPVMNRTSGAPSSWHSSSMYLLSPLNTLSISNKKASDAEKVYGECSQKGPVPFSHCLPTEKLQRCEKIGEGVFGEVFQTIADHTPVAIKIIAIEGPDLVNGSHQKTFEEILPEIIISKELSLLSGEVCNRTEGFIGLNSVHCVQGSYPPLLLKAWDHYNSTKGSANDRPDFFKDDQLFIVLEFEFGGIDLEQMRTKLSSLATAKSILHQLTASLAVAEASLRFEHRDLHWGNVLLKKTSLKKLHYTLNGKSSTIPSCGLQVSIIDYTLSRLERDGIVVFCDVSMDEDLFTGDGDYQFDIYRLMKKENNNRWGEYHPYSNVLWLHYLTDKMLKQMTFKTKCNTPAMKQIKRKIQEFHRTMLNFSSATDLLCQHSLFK

[3] = molecular target: T1, Serine/threonine-protein kinase haspin (Homo sapiens); details: at 10 µM
[4] = molecular target: Tyrosine-protein kinase HCK (Homo sapiens) (UniProt P08631); details: at 1 µM
[5] = molecular target: Tyrosine-protein kinase HCK (Homo sapiens) (UniProt P08631); details: at 10 µM
[6] = molecular target: Tyrosine-protein kinase HCK (Homo sapiens) (UniProt P08631); details: at 1 µM; remark: listed apart in the source
[7] = molecular target: Tyrosine-protein kinase HCK (Homo sapiens) (UniProt P08631); details: at 10 µM; remark: listed apart in the source
[8] = molecular target: Insulin-like growth factor 1 receptor (Homo sapiens) (UniProt P08069); details: at 1 µM
[9] = molecular target: Insulin-like growth factor 1 receptor (Homo sapiens) (UniProt P08069); details: at 10 µM
[10] = molecular target: Protein kinase C eta type (Homo sapiens) (UniProt P24723); details: at 1 µM
[11] = molecular target: Protein kinase C eta type (Homo sapiens) (UniProt P24723); details: at 10 µM
[12] = molecular target: Protein kinase C theta type (Homo sapiens) (UniProt Q04759); details: at 1 µM
[13] = molecular target: Protein kinase C theta type (Homo sapiens) (UniProt Q04759); details: at 10 µM
[14] = molecular target: T2, Protein kinase C iota type (Homo sapiens) (UniProt P41743); details: at 1 µM
T2 sequence (whole entry): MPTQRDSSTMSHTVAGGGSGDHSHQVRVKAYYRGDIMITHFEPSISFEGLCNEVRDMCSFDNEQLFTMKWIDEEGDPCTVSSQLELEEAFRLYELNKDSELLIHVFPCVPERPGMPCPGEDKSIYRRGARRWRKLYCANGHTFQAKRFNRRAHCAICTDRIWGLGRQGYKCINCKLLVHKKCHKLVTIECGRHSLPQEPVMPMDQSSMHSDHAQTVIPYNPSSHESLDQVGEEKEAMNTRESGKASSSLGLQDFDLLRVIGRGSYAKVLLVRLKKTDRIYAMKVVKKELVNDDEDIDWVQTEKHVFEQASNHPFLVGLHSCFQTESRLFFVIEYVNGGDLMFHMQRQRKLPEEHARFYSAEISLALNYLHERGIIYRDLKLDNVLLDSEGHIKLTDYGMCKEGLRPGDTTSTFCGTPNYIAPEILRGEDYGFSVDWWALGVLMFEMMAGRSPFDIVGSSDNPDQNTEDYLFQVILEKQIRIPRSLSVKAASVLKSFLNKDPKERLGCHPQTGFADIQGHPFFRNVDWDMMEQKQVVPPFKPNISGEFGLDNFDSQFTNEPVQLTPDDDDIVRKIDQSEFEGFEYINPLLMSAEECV

[15] = molecular target: T3, Serine/threonine-protein kinase D1 (Homo sapiens) (UniProt Q15139); details: at 1 µM
T3 sequence (whole entry): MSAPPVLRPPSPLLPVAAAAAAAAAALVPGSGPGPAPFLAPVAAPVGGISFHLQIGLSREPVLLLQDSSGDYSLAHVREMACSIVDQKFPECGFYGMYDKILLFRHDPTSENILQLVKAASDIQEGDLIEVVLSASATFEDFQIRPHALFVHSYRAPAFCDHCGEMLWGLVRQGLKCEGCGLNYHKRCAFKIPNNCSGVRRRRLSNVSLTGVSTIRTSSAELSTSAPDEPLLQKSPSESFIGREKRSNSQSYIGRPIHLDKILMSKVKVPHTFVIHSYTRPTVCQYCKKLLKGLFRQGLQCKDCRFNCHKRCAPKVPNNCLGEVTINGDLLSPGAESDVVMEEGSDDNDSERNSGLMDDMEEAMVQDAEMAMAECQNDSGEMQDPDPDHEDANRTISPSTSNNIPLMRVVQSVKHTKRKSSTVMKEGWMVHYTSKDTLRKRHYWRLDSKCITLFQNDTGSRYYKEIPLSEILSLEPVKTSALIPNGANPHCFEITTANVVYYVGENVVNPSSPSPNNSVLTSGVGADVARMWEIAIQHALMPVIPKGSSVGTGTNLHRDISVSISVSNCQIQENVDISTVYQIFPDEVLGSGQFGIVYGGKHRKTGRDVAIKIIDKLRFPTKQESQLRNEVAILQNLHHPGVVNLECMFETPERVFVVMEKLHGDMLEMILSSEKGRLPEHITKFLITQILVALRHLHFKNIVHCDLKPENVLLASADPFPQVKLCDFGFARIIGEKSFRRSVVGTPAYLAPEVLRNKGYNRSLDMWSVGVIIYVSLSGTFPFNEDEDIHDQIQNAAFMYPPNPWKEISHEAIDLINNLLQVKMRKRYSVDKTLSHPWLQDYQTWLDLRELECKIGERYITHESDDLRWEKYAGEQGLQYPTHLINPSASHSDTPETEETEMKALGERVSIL

[16] = molecular target: T3, Serine/threonine-protein kinase D1 (Homo sapiens); details: at 10 µM
[17] = molecular target: T4, Serine/threonine-protein kinase D2 (Homo sapiens) (UniProt Q9BZL6); details: at 1 µM
T4 sequence (whole entry): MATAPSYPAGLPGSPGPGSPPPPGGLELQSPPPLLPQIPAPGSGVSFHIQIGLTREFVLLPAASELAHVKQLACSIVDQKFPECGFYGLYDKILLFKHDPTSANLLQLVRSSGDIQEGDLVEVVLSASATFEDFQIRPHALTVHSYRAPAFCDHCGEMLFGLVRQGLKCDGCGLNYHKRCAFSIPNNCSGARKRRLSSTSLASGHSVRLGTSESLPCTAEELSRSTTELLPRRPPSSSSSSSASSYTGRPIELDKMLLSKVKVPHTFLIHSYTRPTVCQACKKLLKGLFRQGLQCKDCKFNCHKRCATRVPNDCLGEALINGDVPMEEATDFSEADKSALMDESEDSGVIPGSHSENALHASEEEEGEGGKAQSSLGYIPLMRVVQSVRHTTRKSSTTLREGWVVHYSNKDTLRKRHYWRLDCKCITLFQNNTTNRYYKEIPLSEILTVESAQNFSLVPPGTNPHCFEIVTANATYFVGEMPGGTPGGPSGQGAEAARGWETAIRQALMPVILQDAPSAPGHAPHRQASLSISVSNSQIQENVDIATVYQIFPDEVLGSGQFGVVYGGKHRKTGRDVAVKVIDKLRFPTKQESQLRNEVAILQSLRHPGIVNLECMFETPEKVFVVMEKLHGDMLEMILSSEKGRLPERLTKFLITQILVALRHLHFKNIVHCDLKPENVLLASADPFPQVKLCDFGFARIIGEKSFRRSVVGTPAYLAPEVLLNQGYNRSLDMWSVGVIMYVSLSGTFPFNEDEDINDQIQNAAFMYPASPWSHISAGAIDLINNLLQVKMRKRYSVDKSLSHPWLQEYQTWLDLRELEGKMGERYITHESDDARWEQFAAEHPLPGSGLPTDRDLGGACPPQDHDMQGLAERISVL

[18] = molecular target: T5, Protein kinase C zeta type (Homo sapiens) (UniProt Q05513); details: at 10 µM
T5 sequence (whole entry): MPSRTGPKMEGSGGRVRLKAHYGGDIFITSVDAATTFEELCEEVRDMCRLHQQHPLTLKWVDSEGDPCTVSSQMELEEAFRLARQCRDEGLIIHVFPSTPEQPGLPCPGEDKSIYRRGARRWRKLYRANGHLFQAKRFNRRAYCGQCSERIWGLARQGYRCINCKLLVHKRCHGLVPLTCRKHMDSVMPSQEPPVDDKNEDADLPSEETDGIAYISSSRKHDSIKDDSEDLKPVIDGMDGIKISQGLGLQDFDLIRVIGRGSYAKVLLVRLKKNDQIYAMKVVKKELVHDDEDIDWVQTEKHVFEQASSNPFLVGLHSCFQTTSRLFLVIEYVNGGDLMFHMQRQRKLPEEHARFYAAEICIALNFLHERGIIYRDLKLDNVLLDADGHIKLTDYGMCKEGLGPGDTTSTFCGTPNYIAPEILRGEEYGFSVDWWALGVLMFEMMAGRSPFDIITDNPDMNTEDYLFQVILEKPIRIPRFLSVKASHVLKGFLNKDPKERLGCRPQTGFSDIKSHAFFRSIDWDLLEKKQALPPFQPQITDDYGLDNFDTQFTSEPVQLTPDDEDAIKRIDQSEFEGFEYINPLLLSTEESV

[19] = molecular target: T2, Protein kinase C iota type (Homo sapiens); details: at 10 µM
[20] = molecular target: T4, Serine/threonine-protein kinase D2 (Homo sapiens); details: at 10 µM

Sequence of Homeodomain-interacting protein kinase 3 (Homo sapiens) (Q9H422 whole entry, looked up): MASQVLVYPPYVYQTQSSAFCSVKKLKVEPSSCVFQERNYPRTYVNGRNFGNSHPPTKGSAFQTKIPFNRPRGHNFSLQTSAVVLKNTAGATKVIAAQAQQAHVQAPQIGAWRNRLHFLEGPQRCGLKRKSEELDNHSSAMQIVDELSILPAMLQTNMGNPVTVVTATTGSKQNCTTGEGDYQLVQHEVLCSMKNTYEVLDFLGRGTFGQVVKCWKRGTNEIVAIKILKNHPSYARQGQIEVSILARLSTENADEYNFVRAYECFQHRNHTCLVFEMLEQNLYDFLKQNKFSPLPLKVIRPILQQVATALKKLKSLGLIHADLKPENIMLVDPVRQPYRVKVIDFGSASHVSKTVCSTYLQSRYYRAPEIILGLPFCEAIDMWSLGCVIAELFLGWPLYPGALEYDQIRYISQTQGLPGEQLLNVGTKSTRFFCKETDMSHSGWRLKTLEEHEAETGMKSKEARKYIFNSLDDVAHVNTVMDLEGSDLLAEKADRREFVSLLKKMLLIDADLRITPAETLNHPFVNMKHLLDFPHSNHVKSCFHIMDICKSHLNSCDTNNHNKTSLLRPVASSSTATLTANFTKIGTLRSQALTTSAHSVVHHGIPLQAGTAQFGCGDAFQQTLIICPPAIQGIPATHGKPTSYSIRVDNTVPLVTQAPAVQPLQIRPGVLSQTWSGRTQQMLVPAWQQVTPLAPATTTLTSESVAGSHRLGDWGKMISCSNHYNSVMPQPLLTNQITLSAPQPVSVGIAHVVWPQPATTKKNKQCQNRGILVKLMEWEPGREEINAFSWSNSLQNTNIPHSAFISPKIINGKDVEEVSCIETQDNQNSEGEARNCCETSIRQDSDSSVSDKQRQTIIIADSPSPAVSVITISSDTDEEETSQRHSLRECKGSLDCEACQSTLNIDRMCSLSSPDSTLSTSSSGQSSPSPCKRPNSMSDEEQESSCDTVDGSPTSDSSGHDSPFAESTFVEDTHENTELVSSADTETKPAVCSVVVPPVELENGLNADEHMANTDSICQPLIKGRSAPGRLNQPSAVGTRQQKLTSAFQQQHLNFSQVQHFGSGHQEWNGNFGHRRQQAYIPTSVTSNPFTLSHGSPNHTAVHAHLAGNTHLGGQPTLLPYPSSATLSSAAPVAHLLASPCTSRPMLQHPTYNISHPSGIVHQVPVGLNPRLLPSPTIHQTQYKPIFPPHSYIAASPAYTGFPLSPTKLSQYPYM
Sequence of Protein kinase C eta type (Homo sapiens) (P24723 whole entry): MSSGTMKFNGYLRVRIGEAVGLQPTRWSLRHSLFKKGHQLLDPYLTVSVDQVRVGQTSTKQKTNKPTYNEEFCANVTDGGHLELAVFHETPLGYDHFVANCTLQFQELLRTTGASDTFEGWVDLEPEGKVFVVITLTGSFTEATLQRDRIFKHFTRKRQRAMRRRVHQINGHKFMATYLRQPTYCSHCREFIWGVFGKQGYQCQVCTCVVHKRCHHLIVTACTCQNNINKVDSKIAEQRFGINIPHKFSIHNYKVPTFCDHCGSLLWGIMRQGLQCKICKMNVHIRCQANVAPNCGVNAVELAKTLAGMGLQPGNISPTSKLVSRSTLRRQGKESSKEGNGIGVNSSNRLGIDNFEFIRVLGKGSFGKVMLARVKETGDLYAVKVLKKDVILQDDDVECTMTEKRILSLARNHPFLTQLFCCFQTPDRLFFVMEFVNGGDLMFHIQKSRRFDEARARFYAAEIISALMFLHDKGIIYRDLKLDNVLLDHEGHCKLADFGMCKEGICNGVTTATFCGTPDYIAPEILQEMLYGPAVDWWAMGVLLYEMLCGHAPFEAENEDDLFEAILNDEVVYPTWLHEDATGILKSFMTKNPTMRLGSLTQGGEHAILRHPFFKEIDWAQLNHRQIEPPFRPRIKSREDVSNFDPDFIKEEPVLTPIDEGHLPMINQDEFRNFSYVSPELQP
Sequence of Insulin-like growth factor 1 receptor (Homo sapiens) (P08069 31-736 limits assumed): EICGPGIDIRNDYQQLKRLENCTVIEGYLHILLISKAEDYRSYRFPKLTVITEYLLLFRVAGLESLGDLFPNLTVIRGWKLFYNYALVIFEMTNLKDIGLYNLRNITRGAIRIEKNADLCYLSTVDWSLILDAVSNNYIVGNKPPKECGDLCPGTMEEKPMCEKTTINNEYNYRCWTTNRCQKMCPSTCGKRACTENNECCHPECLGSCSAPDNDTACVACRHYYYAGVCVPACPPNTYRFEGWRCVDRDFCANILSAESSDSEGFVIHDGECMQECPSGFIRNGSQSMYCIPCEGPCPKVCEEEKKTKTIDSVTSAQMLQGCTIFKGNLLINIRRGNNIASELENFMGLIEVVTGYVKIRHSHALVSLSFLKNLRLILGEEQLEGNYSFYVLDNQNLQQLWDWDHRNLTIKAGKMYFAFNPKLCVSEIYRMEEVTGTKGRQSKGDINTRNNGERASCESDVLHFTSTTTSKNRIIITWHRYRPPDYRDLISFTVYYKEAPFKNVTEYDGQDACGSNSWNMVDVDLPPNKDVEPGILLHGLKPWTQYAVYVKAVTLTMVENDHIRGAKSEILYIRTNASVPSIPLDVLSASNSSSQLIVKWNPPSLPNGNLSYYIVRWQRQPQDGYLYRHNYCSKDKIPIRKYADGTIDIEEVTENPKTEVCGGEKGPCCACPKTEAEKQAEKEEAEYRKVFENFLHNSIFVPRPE
Sequence of Insulin-like growth factor 1 receptor (Homo sapiens) (P08069 741-1367 limits assumed): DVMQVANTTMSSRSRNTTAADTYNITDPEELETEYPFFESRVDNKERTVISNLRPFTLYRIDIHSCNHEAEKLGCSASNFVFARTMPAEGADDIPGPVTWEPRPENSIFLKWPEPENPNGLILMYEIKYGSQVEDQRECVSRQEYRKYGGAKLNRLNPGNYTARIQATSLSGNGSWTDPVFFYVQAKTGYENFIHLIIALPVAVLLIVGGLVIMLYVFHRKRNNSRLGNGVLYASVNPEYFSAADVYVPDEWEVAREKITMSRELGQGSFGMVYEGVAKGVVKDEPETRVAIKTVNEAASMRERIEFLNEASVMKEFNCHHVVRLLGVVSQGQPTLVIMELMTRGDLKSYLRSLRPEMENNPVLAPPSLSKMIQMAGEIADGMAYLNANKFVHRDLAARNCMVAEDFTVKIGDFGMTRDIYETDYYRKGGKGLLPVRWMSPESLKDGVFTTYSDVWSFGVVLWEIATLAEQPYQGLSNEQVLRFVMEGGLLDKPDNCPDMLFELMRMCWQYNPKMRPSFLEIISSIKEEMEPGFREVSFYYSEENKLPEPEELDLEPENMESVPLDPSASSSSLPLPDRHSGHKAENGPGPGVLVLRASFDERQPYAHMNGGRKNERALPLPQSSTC
Sequence of Protein kinase C theta type (Homo sapiens) (Q04759 whole entry, looked up): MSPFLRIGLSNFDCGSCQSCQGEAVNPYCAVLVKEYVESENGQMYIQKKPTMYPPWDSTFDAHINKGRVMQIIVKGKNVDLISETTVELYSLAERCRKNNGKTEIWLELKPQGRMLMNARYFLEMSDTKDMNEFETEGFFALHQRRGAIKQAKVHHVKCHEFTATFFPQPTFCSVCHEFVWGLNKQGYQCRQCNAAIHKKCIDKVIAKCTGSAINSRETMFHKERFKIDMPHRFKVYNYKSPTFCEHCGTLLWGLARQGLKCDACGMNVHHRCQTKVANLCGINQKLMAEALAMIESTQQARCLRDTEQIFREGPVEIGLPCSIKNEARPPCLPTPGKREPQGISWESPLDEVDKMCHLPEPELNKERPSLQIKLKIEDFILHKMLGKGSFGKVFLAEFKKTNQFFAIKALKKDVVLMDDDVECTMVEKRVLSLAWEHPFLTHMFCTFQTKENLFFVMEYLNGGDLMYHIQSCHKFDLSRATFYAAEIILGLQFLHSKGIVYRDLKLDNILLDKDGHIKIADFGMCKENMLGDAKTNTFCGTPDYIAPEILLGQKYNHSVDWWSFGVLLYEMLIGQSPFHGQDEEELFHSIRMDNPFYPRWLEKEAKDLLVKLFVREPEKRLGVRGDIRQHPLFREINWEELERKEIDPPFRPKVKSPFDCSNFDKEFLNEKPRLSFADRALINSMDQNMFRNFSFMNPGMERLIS
Sequence of Tyrosine-protein kinase HCK (Homo sapiens) (P08631 2-526 limits assumed): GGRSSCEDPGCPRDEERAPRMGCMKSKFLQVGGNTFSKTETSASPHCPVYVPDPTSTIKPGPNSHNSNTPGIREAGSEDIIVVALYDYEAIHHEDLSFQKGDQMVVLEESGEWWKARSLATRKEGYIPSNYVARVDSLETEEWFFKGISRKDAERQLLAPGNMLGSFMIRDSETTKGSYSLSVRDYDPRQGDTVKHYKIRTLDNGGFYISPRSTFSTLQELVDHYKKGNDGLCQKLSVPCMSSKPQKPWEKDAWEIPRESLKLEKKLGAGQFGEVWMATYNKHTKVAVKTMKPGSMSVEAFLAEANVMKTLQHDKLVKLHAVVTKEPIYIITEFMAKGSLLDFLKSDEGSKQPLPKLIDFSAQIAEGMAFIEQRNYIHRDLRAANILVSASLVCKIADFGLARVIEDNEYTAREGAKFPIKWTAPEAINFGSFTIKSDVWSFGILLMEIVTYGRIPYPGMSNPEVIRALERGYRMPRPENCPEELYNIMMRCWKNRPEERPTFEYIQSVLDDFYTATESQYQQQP

Row | SMILES | residual activity [1] [%] | residual activity [2] [%] | residual activity [3] [%] | residual activity [4] [%] | residual activity [5] [%] | residual activity [6] [%] | residual activity [7] [%] | residual activity [8] [%] | residual activity [9] [%] | residual activity [10] [%] | residual activity [11] [%] | residual activity [12] [%] | residual activity [13] [%] | residual activity [14] | residual activity [15] [%] | residual activity [16] [%] | residual activity [17] [%] | residual activity [18] [%] | residual activity [19] [%] | residual activity [20] [%]
1 | CCCC(=O)Oc1ccc2[nH]c(C(=O)c3cc4ccccc4[nH]3)cc2c1 | 98 | 106 | 99 | 70 | 36 | 98 | 94 | 143 | 106 | 102 | 81 | 92 | 75 | 99% (inactive) | 101 | 103 | 99 | – | – | –
2 | N#C/C(=C1/Nc2ccccc2S1)c1ccnc(NCCc2cccnc2)n1 | 21 | 36 | -2 | 60 | 26 | 88 | 68 | 143 | 72 | – | – | 95 | 72 | – | 73 | 36 | – | – | – | –
3 | c1ccc(-c2cnc(Nc3ccc(OCCN4CCCC4)cc3)s2)cc1 | 31 | 77 | 51 | 57 | 24 | 71 | 11 | 119 | 108 | – | – | 115 | 102 | – | – | – | – | 109 | – | –
4 | O=C1NC(=O)c2c1c1c3ccccc3[nH]c1n1cncc21 | 42 | 8 | 18 | 54 | 39 | 38 | 35 | 9 | 14 | 85 | 81 | 71 | – | 102% (inactive) | 41 | 25 | 90 | – | 52 | 42

From ChEMBL document CHEMBL2218924, “A broad activity screen in support of a chemogenomic map for kinase signalling research and drug discovery” (Biochem J, 2013)
